Test results published in PubChem BioAssay AID1159580 (chemical genetic matrix, 2015).
Several values for one entry are separate records, joined by “and”; a condition that tells them apart may be missing. Identical values can stand only once. The whole screen tested about 5,500 compounds, of which about 2,000 (36%) were called active. About 18% were inconclusive and are not listed. The list shows a part of the results. Values without a mark were called inactive. Rule as the data show it: active = normalized growth mostly below about 0.91 (no sharp cut-off); inconclusive = no clear call, values can overlap the other calls; inactive = mostly above about 0.92.

Experiment: chemical genetic growth profiling, strain panel (AID 1159580);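 also: tested at 20 µM; growth read once vehicle control cultures reached saturation at 30 °C; 1 = growth at the plate median or of vehicle wells; lower values mean less growth of the strain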
Conditions: growth OD

With Cc1c(OCC(F)(F)F)ccnc1CS(=O)c1nc2ccccc2[nH]1 (stereo not given) the normalized growth (S. cerevisiae deletion strains, locus YJR075W, strain HOC1, hits give low values) was 0.948 and 0.981, the normalized growth (S. cerevisiae deletion strains, locus YKL009W, strain mrt4, hits give low values) was 0.991 and the normalized growth (S. cerevisiae deletion strains, locus YKL068W, hits give low values) was 0.997. For the same compound, the normalized growth (S. cerevisiae deletion strains, locus YKL085W, strain MDH1 (second series), hits give low values) was 0.939, the normalized growth (S. cerevisiae deletion strains, locus YKL085W, strain MDH1, hits give low values) was 0.939 and the normalized growth (S. cerevisiae deletion strains, locus YKL160W, strain elf1, hits give low values) was 1.01. The normalized growth (S. cerevisiae deletion strains, locus YKL190W, strain CNB1, hits give low values) was 0.987, the normalized growth (S. cerevisiae deletion strains, locus YKR001C, strain vps1, hits give low values) was 0.914 and the normalized growth (S. cerevisiae deletion strains, locus YKR026C, strain gcn3, hits give low values) was 1. The normalized growth (S. cerevisiae deletion strains, locus YKR091W, strain srl3, hits give low values) was 1.01, the normalized growth (S. cerevisiae deletion strains, locus YLL001W, strain dnm1, hits give low values) was 1.01 and the normalized growth (S. cerevisiae deletion strains, locus YLL026W, hits give low values) was 1.02. The normalized growth (S. cerevisiae deletion strains, locus YLL041C, strain sdh2, hits give low values) was 1.01, the normalized growth (S. cerevisiae deletion strains, locus YLR027C, strain aat2, hits give low values) was 1.01 and the normalized growth (S. cerevisiae deletion strains, locus YLR039C, strain RIC1, hits give low values) was 0.985. The normalized growth (S. cerevisiae deletion strains, locus YLR058C, strain SHM2, hits give low values) was 0.966, the normalized growth (S. cerevisiae deletion strains, locus YLR102C, strain apc9, hits give low values) was 1 and the normalized growth (S. cerevisiae deletion strains, locus YLR113W, strain HOG1, hits give low values) was 0.581 (active). It also gave a normalized growth (S. cerevisiae deletion strains, locus YLR221C, strain rsa3, hits give low values) of 1, a normalized growth (S. cerevisiae deletion strains, locus YLR258W, strain gsy2, hits give low values) of 1.02 and a normalized growth (S. cerevisiae deletion strains, locus YLR262C, strain YPT6 (second series), hits give low values) of 1.05. For the same compound, the normalized growth (S. cerevisiae deletion strains, locus YLR262C, strain YPT6, hits give low values) was 0.998, the normalized growth (S. cerevisiae deletion strains, locus YLR268W, strain sec22, hits give low values) was 0.826 (active) and the normalized growth (S. cerevisiae deletion strains, locus YLR320W, strain mms22, hits give low values) was 1.01. The normalized growth (S. cerevisiae deletion strains, locus YLR330W, strain CHS5, hits give low values) was 0.987, the normalized growth (S. cerevisiae deletion strains, locus YLR342W, strain FKS1 (second series), hits give low values) was 0.926 and the normalized growth (S. cerevisiae deletion strains, locus YLR342W, strain FKS1, hits give low values) was 1.04. The normalized growth (S. cerevisiae deletion strains, locus YLR357W, strain rsc2, hits give low values) was 1.01, the normalized growth (S. cerevisiae deletion strains, locus YLR370C, strain arc18, hits give low values) was 1.02 and the normalized growth (S. cerevisiae deletion strains, locus YLR371W, strain rom2, hits give low values) was 0.989. For the same compound, the normalized growth (S. cerevisiae deletion strains, locus YLR384C, strain iki3, hits give low values) was 1.02, the normalized growth (S. cerevisiae deletion strains, locus YLR418C, strain cdc73, hits give low values) was 0.828 (active) and the normalized growth (S. cerevisiae deletion strains, locus YML016C, strain PPZ1, hits give low values) was 0.979. The normalized growth (S. cerevisiae deletion strains, locus YML032C, strain rad52, hits give low values) was 0.93, the normalized growth (S. cerevisiae deletion strains, locus YML120C, strain ndi1, hits give low values) was 1.02 and the normalized growth (S. cerevisiae deletion strains, locus YML124C, strain tub3, hits give low values) was 0.997. For the same compound, the normalized growth (S. cerevisiae deletion strains, locus YMR058W, strain fet3, hits give low values) was 1.01, the normalized growth (S. cerevisiae deletion strains, locus YMR078C, strain ctf18, hits give low values) was 0.989 and the normalized growth (S. cerevisiae deletion strains, locus YMR125W, strain sto1, hits give low values) was 1.02. It also gave a normalized growth (S. cerevisiae deletion strains, locus YMR129W, hits give low values) of 1.02, a normalized growth (S. cerevisiae deletion strains, locus YMR205C, strain PFK2, hits give low values) of 1.04 and a normalized growth (S. cerevisiae deletion strains, locus YMR223W, strain ubp8, hits give low values) of 0.981. The normalized growth (S. cerevisiae deletion strains, locus YMR231W, strain pep5, hits give low values) was 1.02, the normalized growth (S. cerevisiae deletion strains, locus YMR263W, strain SAP30, hits give low values) was 0.97 and 0.99 and the normalized growth (S. cerevisiae deletion strains, locus YMR307W, strain GAS1, hits give low values) was 0.907. For the same compound, the normalized growth (S. cerevisiae deletion strains, locus YNL067W, strain RPL9B, hits give low values) was 0.958, the normalized growth (S. cerevisiae deletion strains, locus YNL071W, strain lat1, hits give low values) was 1.01 and the normalized growth (S. cerevisiae deletion strains, locus YNL128W, strain TEP1, hits give low values) was 0.974. The normalized growth (S. cerevisiae deletion strains, locus YNL153C, strain GIM3, hits give low values) was 0.956, the normalized growth (S. cerevisiae deletion strains, locus YNL175C, strain NOP13, hits give low values) was 0.996 and the normalized growth (S. cerevisiae deletion strains, locus YNL183C, strain NPR1, hits give low values) was 0.789 (active). The normalized growth (S. cerevisiae deletion strains, locus YNL197C, strain WHI3, hits give low values) was 0.998, the normalized growth (S. cerevisiae deletion strains, locus YNL209W, strain ssb2, hits give low values) was 1.01 and the normalized growth (S. cerevisiae deletion strains, locus YNL224C, strain SQS1, hits give low values) was 0.993. It also gave a normalized growth (S. cerevisiae deletion strains, locus YNL233W, strain BNI4, hits give low values) of 0.941, a normalized growth (S. cerevisiae deletion strains, locus YNL248C, strain rpa49, hits give low values) of 1.02 and a normalized growth (S. cerevisiae deletion strains, locus YNL250W, strain rad50, hits give low values) of 0.902. The normalized growth (S. cerevisiae deletion strains, locus YNL271C, strain bni1, hits give low values) was 0.913 (active), the normalized growth (S. cerevisiae deletion strains, locus YNL298W, strain CLA4, hits give low values) was 0.834 (active) and the normalized growth (S. cerevisiae deletion strains, locus YNL307C, strain MCK1, hits give low values) was 0.872 (active). For the same compound, the normalized growth (S. cerevisiae deletion strains, locus YNL322C, strain KRE1 (second series), hits give low values) was 1.02, the normalized growth (S. cerevisiae deletion strains, locus YNL322C, strain KRE1, hits give low values) was 0.998 and the normalized growth (S. cerevisiae deletion strains, locus YNR049C, strain mso1, hits give low values) was 1.01. The normalized growth (S. cerevisiae deletion strains, locus YNR052C, strain pop2, hits give low values) was 0.98, the normalized growth (S. cerevisiae deletion strains, locus YOL006C, strain TOP1, hits give low values) was 0.989 and the normalized growth (S. cerevisiae deletion strains, locus YOL012C, strain htz1) was 0.898. For the same compound, the normalized growth (S. cerevisiae deletion strains, locus YOL147C, strain pex11, hits give low values) was 0.965, the normalized growth (S. cerevisiae deletion strains, locus YOR001W, strain rrp6, hits give low values) was 1.02 and the normalized growth (S. cerevisiae deletion strains, locus YOR061W, strain CKA2, hits give low values) was 0.992. The normalized growth (S. cerevisiae deletion strains, locus YOR069W, strain VPS5, hits give low values) was 0.989, the normalized growth (S. cerevisiae deletion strains, locus YOR070C, strain gyp1, hits give low values) was 1.02 and the normalized growth (S. cerevisiae deletion strains, locus YOR080W, strain dia2, hits give low values) was 1.01. It also gave a normalized growth (S. cerevisiae deletion strains, locus YOR083W, strain WHI5 (second series), hits give low values) of 0.966, a normalized growth (S. cerevisiae deletion strains, locus YOR083W, strain WHI5, hits give low values) of 1.01 and a normalized growth (S. cerevisiae deletion strains, locus YOR106W, strain vam3, hits give low values) of 0.991. It also gave a normalized growth (S. cerevisiae deletion strains, locus YOR136W, strain idh2, hits give low values) of 0.979, a normalized growth (S. cerevisiae deletion strains, locus YOR144C, strain elg1, hits give low values) of 0.977 and a normalized growth (S. cerevisiae deletion strains, locus YOR184W, strain ser1, hits give low values) of 0.881. It also gave a normalized growth (S. cerevisiae deletion strains, locus YOR231W, strain MKK1, hits give low values) of 0.91, a normalized growth (S. cerevisiae deletion strains, locus YOR265W, strain rbl2, hits give low values) of 1.02 and a normalized growth (S. cerevisiae deletion strains, locus YOR270C, strain vph1, hits give low values) of 1.06. It also gave a normalized growth (S. cerevisiae deletion strains, locus YOR290C, strain snf2, hits give low values) of 1.01, a normalized growth (S. cerevisiae deletion strains, locus YOR316C, strain cot1, hits give low values) of 0.988 and a normalized growth (S. cerevisiae deletion strains, locus YPL051W, strain arl3, hits give low values) of 0.993. For the same compound, the normalized growth (S. cerevisiae deletion strains, locus YPL055C, strain LGE1, hits give low values) was 0.955 and 0.953, the normalized growth (S. cerevisiae deletion strains, locus YPL078C, strain atp4, hits give low values) was 1.02 and the normalized growth (S. cerevisiae deletion strains, locus YPL106C, strain sse1, hits give low values) was 1.01. The normalized growth (S. cerevisiae deletion strains, locus YPL240C, strain hsp82, hits give low values) was 1.02, the normalized growth (S. cerevisiae deletion strains, locus YPL241C, strain CIN2, hits give low values) was 1 and the normalized growth (S. cerevisiae deletion strains, locus YPR119W, strain clb2, hits give low values) was 0.996. It also gave a normalized growth (S. cerevisiae deletion strains, locus YPR141C, strain kar3, hits give low values) of 1.01, a normalized growth (S. cerevisiae deletion strains, locus YPR163C, strain tif3, hits give low values) of 0.976 and a normalized growth (S. cerevisiae deletion strains, locus YPR167C, strain met16, hits give low values) of 0.988. For the same compound, the normalized growth (S. cerevisiae deletion strains, strain wtn01, hits give low values) was 0.95 and the normalized growth (S. cerevisiae strains, strain wild type, hits give low values) was 0.972.
